# From the supplement of paper PMC12282887
# ± gives the standard deviation of the averaged measurements.
# Experiments:
# Experiment in all cases: promoter activity interaction Z-score (Lux/OD deviation from empty-vector control); higher = stronger promoter induction by the compound
# [1] = tested on: E. coli BW25113 micFp lux reporter; details: 2.1 µg/ml
# Outline: (§1)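 E. coli BW25113, as wild type or one of three single-gene deletion strains, carried low-copy luxCDABE promoter reporters and grew in 40 µl LB Lennox in 384-well plates at 37°C, with OD600 and luminescence read every 30 min for 12 h. Each compound was run at four 1:2 dilutions in biological duplicates, integration spanned 0–8 h for wild type and 1–9 h for deletion strains, and wells under 10% of the median growth value were dropped. The score is the Z-transformed residual of growth-normalised luminescence fitted against a control.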
# [2] = tested on: E. coli BW25113 ompFp lux reporter
# Outline: as §1
# [3] = tested on: E. coli BW25113 robp lux reporter
# Outline: as §1
# [4] = tested on: E. coli BW25113 soxSp lux reporter
# Outline: as §1
# [5] = tested on: E. coli BW25113 tolCp lux reporter
# Outline: as §1
# [6] = 0.26 µg/ml, genetic background: wild type
# [7] = 0.26 µg/ml, genetic background: ΔmarA
# [8] = 0.26 µg/ml, genetic background: Δrob
# [9] = 0.26 µg/ml, genetic background: ΔsoxS
# [10] = 0.52 µg/ml, genetic background: wild type
# [11] = 0.52 µg/ml, genetic background: ΔmarA
# [12] = 0.52 µg/ml, genetic background: Δrob
# [13] = 0.52 µg/ml, genetic background: ΔsoxS
# [14] = 1 µg/ml, genetic background: wild type
# [15] = 1 µg/ml, genetic background: ΔmarA
# [16] = 1 µg/ml, genetic background: Δrob
# [17] = 1 µg/ml, genetic background: ΔsoxS
# [18] = 2.1 µg/ml, genetic background: wild type
# [19] = 2.1 µg/ml, genetic background: ΔmarA
# [20] = 2.1 µg/ml, genetic background: Δrob
# [21] = 2.1 µg/ml, genetic background: ΔsoxS
structure (smiles),measurement,setting,value
CCC[C@@H]1C[C@@H](C(=O)N[C@@H]([C@H]2O[C@H](SC)[C@H](O)[C@@H](O)[C@H]2O)[C@H](C)Cl)N(C)C1 [Clindamycin],promoter activity interaction Z-score,[1]; genetic background: Δrob,0.0565 ± 0.17
same,promoter activity interaction Z-score,[1]; genetic background: ΔsoxS,0.457 ± 0.16
same,promoter activity interaction Z-score,[2]; [6],0.86 ± 0.48
same,promoter activity interaction Z-score,[2]; [7],0.602 ± 0.034
same,promoter activity interaction Z-score,[2]; [8],0.184 ± 0.088
same,promoter activity interaction Z-score,[2]; [9],-0.129 ± 0.28
same,promoter activity interaction Z-score,[2]; [10],0.0844 ± 0.74
same,promoter activity interaction Z-score,[2]; [11],0.364 ± 0.24
same,promoter activity interaction Z-score,[2]; [12],0.973 ± 0.091
same,promoter activity interaction Z-score,[2]; [13],0.0417 ± 0.17
same,promoter activity interaction Z-score,[2]; [14],0.629 ± 1
same,promoter activity interaction Z-score,[2]; [15],0.255 ± 0.36
same,promoter activity interaction Z-score,[2]; [16],0.164 ± 0.52
same,promoter activity interaction Z-score,[2]; [17],0.389 ± 0.074
same,promoter activity interaction Z-score,[2]; [18],1.41 ± 0.49
same,promoter activity interaction Z-score,[2]; [19],0.484 ± 0.28
same,promoter activity interaction Z-score,[2]; [20],0.877 ± 0.67
same,promoter activity interaction Z-score,[2]; [21],1.71 ± 1.1
same,promoter activity interaction Z-score,[3]; [6],0.81 ± 0.04
same,promoter activity interaction Z-score,[3]; [7],0.716 ± 0.3
same,promoter activity interaction Z-score,[3]; [8],0.204 ± 0.64
same,promoter activity interaction Z-score,[3]; [9],0.581 ± 0.019
same,promoter activity interaction Z-score,[3]; [10],0.0509 ± 0.11
same,promoter activity interaction Z-score,[3]; [11],0.27 ± 0.26
same,promoter activity interaction Z-score,[3]; [12],-0.0366 ± 0.51
same,promoter activity interaction Z-score,[3]; [13],0.513 ± 0.74
same,promoter activity interaction Z-score,[3]; [14],0.553 ± 1.1
same,promoter activity interaction Z-score,[3]; [15],0.0526 ± 0.64
same,promoter activity interaction Z-score,[3]; [16],0.0577 ± 0.99
same,promoter activity interaction Z-score,[3]; [17],0.531 ± 0.43
same,promoter activity interaction Z-score,[3]; [18],-0.23 ± 0.084
same,promoter activity interaction Z-score,[3]; [19],-0.785 ± 0.17
same,promoter activity interaction Z-score,[3]; [20],-0.582 ± 0.73
same,promoter activity interaction Z-score,[3]; [21],-0.589 ± 0.59
same,promoter activity interaction Z-score,[4]; [6],0.148 ± 0.1
same,promoter activity interaction Z-score,[4]; [7],0.331 ± 0.014
same,promoter activity interaction Z-score,[4]; [8],0.202 ± 0.053
same,promoter activity interaction Z-score,[4]; [9],0.316 ± 0.0083
same,promoter activity interaction Z-score,[4]; [10],-0.237 ± 0.079
same,promoter activity interaction Z-score,[4]; [11],0.237 ± 0.021
same,promoter activity interaction Z-score,[4]; [12],0.217 ± 0.043
same,promoter activity interaction Z-score,[4]; [13],0.23 ± 0.076
same,promoter activity interaction Z-score,[4]; [14],0.0391 ± 0.054
same,promoter activity interaction Z-score,[4]; [15],0.244 ± 0.1
same,promoter activity interaction Z-score,[4]; [16],0.0504 ± 0.034
same,promoter activity interaction Z-score,[4]; [17],0.138 ± 0.2
same,promoter activity interaction Z-score,[4]; [18],-0.0707 ± 0.029
same,promoter activity interaction Z-score,[4]; [19],0.0916 ± 0.17
same,promoter activity interaction Z-score,[4]; [20],0.0849 ± 0.32
same,promoter activity interaction Z-score,[4]; [21],0.0804 ± 0.017
same,promoter activity interaction Z-score,[5]; [6],-0.169 ± 0.35
same,promoter activity interaction Z-score,[5]; [7],0.807 ± 0.31
same,promoter activity interaction Z-score,[5]; [8],0.395 ± 0.66
same,promoter activity interaction Z-score,[5]; [9],-0.505 ± 0.044
same,promoter activity interaction Z-score,[5]; [10],0.223 ± 1
same,promoter activity interaction Z-score,[5]; [11],0.212 ± 1.3
same,promoter activity interaction Z-score,[5]; [12],0.229 ± 0.18
same,promoter activity interaction Z-score,[5]; [13],0.282 ± 0.71
same,promoter activity interaction Z-score,[5]; [14],-0.594 ± 0.74
same,promoter activity interaction Z-score,[5]; [15],0.0618 ± 0.085
same,promoter activity interaction Z-score,[5]; [16],-0.255 ± 0.54
same,promoter activity interaction Z-score,[5]; [17],0.674 ± 0.27
same,promoter activity interaction Z-score,[5]; [18],-0.385 ± 0.39
same,promoter activity interaction Z-score,[5]; [19],-0.307 ± 0.67
same,promoter activity interaction Z-score,[5]; [20],0.0932 ± 0.95
same,promoter activity interaction Z-score,[5]; [21],0.0435 ± 0.33
